Experimental data published in PubChem BioAssay AID2417 (National Center for Advancing Translational Sciences (NCATS), 2010).
Out of some 140,000 compounds screened, about 4,300 (3.1%) were called active. Roughly 21% stayed inconclusive and do not appear here. The entries come from a sample that favours actives as a whole. A number with no mark means an inactive call.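 The calls were made as follows: active = readout at or below -70, meaning at least 70% loss of cells showing the perinucleolar compartment, a nuclear body marking cancer cells; inconclusive = readout between -30 and a set limit; inactive = the rest.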

assay: High Content Assay for Compounds that inhibit the Assembly of the Perinucleolar Compartment; settings: PC3M PTB-GFP, PNC prevalence imaging, 16 h; at 10 µM; hits give low values;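 also: plate controls were DMSO wells for no effect and camptothecin positive control wells for full effect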
Source text: High Content Assay for Compounds that inhibit the Assembly of the Perinucleolar Compartment NIH Chemical Genomics Center [NCGC] NIH Molecular Libraries Probe Centers Network [MLPCN] MLPCN Grant: MH082371-01A2 Assay Submitter (PI): Sui Huang, Northwestern University, Feinberg School of Medicine, Cell and Molecular Biology, Chicago, Illinois. The perinucleolar compartment (PNC) is a non-membrane-bound nuclear subdomain that is associated with but structurally distinct from the nucleolus. The PNC is a heritable trait, in which the number of PNCs per cell in daughter cells often mimics that of their mother cells. The PNC is heterogeneous in shape, is stable through interphase, disassembles during mitosis, and reassembles in early G1. The PNC is concentrated with newly synthesized RNA polymerase III (pol III) RNAs (MRP RNA, RNAse P H1 RNA, hY RNAs[hY1, 2, 5], Alu RNA, and SRP [7SL] RNA) and RNA binding proteins (nucleolin, PTB, CUG-BP, KSRP, Raver1, Raver2, and Rod). […] Extensive in vitro studies have shown that the PNC is unique to tumor cells and preferentially forms in tumor cells derived from solid tissues. Examination of cancer cell lines from various origins and malignant capacities has shown that PNC prevalence correlates with the malignancy of tumors and has the potential to be developed as a pan-cancer prognostic marker. […] Although the PNC is associated with a DNA locus and a handful of components have been identified, much remains to be investigated regarding the structure and function of the PNC and its mechanistic link to cancer. We have previously shown that PNC prevalence reduction is a valid strategy to identify compounds that can be used to study the structure and function of the PNC. It is necessary, however, to create a screening platform that is able to test a large number of compounds in an automated fashion. Here we report the development and robustness of an automated whole-cell phenotypic image-based screening assay that is capable of identifying such compounds.
PNC High Content Imaging Assay Procedure: 1. Cells at a density of 75-90% confluency in T175 flasks were harvested using 7 ml TrypLE Express cell dissociation reagent. After dissociation (5 minutes room temperature incubation) 10 ml of complete media was added to the TrypLE/cell suspension. The liquid was transferred to a 50 ml Conical tube and cells were pelleted at 1000 RPM for 5 min. Supernatant was removed and cells were resuspended to a final density of 150-200 cells/ul in complete media. 2. Cells were plated in 5 ul volume (750-1000 cells/well) into 1536 well Black uclear Aurora Low Base plates and allowed to recover and adhere at 37 C in a humidified 5% CO2 incubator for 4 hours. 3. After 4 hour incubation, compound libraries (23 nl of […] in columns 5-48) were transferred to the plates in duplicate using a 1536 well pintool. Camptothecin positive control (59 uM final) was added to column 2 and 1:3 dilutions of camptothecin was added to column 3. DMSO negative controls were present in columns 1 and 4. 4. After a 16 hour incubation in the 37 C incubator, cells were fixed by the addition of 4 ul of 6% EM grade paraformaldehyde (containing 0.1% triton X 100) directly to the cells. The plates were incubated at room temperature for 20 minutes. The liquid was removed using a 32 channel Kalypsys aspirator and the fixed cells were washed twice with 5 ul PBS followed by a final addition of 5 ul PBS containing 1 ug/ml Hoechst 33342. 5. Fixed plates were sealed and sotred at 4C until imaged. 6. Plates were imaged on an InCell 1000 automated microscope using a 20 x objective, a standard FITC filter set, no camera binning, and an exposure time of ~100-150 msec/well. 7. Data analysis. PNC prevalence was determined using the Multitarget analysis module from InCell Workstation software (V3.5 ) and analysis was run on a quad core workstation using the Incell Developer Toolbox (V1.7). […]

SMILES | activity change (PNC), negative = inhibition
c1cc2c(cc1CCNC1CCCCCC1)OCO2 | -119% (active)
CC(=NCc1ccc2c(c1)OCO2)c1c(O)[nH]c(=O)[nH]c1=O | -17.3%
C=CCn1c(O)c(/C=N/N2CCOCC2)c(=O)[nH]c1=S | 60.9%
Cc1cccc(OP(=O)(Oc2cccc(C)c2)OC(c2ccccc2)C(F)(F)F)c1 (stereo not given) | -3.33%
CCOC(=O)C(O)(c1ccc(N=Cc2ccccc2O)c(C)c1)C(F)(F)F (stereo not given) | -11.8%
CC(C)N(CC#CCC1(O)c2ccccc2-c2ccccc21)C(C)C | 48.8%
CC1=C(C(=O)Nc2ccccc2)SCCO1 | -98% (active)
Cc1ccc2c(c1)C1CN(C)CCC1N2C(=O)Cn1nnc(-c2ccccc2F)n1 (stereo not given) | -101% (active)
Cc1ccc(Cn2c(C)c3cnn(CC(=O)N4CCC5(CC4)OCCO5)c(=O)c3c2C)cc1 | -100% (active)
Cc1ccc(-n2c(C)cc(/C=C3\C(=O)NC(=O)N(C)C3=O)c2C)cc1C | 23.8%
CC(C(=O)Nc1ccc(Cl)cc1Cl)N1CC=C(c2ccccc2)CC1 (stereo not given) | 38%
CCCCCn1c(=O)c(C(=O)NCc2ccccn2)c(O)c2ccccc21 | -112% (active)
Cc1ccnc(-n2c(C)cc(/C=C3\C(=O)NC(=S)N(C)C3=O)c2C)c1 | -11.7%
OC(CNC1CCCCC1)c1ccccc1 (stereo not given) | 38.6%
CN(C)CC1CCCCC1OC(=O)c1ccc(Cl)c(Cl)c1 (stereo not given) | -10.5%
COc1ccc(-c2nc(CS(=O)CC(=O)N3CCC4(CC3)OCCO4)c(C)o2)cc1 (stereo not given) | -14.2%
Cc1ccc(-n2c(-c3ccc([N+](=O)[O-])cc3)nc3ccccc3c2=O)cc1 | -17%
CN(C)C(=O)Oc1cc(=O)n2c3c(cccc13)CCC2 | 23.5%
O=C1NC(=O)N(c2ccc(F)cc2)C(=O)/C1=C/c1ccc2c(c1)CCCN2Cc1ccccc1 | -20.7%
CN1CCN(c2cc(N3CCNCC3)ccc2[N+](=O)[O-])CC1 | 12.6%
CNC(=S)N/N=C1\C2CN3CCN(C2)CC1(c1ccccc1)C3 | -18.5%
CCCCCn1c(=O)c(C(=O)Nc2c(C)n(C)n(-c3ccccc3)c2=O)c(O)c2ccccc21 | -20.3%
O=C(CCCn1c(=O)[nH]c2cc(Cl)ccc2c1=O)N1CCC2(CC1)OCCO2 | 44%
O=C1NC(=O)C(CCc2ccccn2)(Cc2cccc(Cl)c2Cl)C(=O)N1c1ccc(Br)cc1 (stereo not given) | -14.3%
O=C1N=c2ccccc2=C/C1=C\c1c(O)[nH]c(=S)[nH]c1=O | -19.2%
